# From PMC7819943, “Rice protein-binding microarrays: a tool to detect cis-acting elements near promoter regions in rice”
# Whole data set: some 39,000 sequences, median “fluorescence intensity (a.u.)” near 4,300, cut for the highest 2% near 39,000. The list comes from a sample in which the highest values are over-represented; it also holds similar and randomly drawn sequences.
# Target: T1, OsSMF1 (Oryza sativa, UniProt Q6ZLB0 1-436)
# T1 sequence: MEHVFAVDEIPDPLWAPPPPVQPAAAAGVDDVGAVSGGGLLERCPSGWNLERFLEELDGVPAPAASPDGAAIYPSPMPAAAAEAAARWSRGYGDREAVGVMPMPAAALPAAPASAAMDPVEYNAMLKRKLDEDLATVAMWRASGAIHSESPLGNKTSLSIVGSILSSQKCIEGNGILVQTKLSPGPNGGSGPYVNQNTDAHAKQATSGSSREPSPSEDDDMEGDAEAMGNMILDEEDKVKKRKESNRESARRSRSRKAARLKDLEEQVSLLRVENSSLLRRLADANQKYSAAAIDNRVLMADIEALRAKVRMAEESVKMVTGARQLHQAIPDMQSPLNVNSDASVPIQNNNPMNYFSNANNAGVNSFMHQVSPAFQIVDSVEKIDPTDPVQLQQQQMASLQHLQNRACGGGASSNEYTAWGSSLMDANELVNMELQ
# Assay: protein-binding microarray (RPBM); PBS, 2% BSA, 51.3 ng/ul salmon testes DNA, 50 uM zinc acetate, 200 nM TF, 25 C, 1 h; high values mean tight binding
# Conditions: protein: recombinant; tags: N-terminal polyhistidine and DsRed monomer fusion (pET32a); chain copies: 2; label: CyDye5-dUTP incorporated in the synthesized complementary strand; 3' TTTTT single-stranded linker to array surface; dsDNA, one strand shown
# Procedure, shortened: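 The binding signal for each feature is its fluorescence intensity in arbitrary units. An Axon 4000B scanner was used to read a custom Agilent array that had been made double-stranded with Cy5-dUTP primer extension, blocked with 2% BSA, incubated at 25 °C for 1 h with 200 nM protein in PBS, 2% BSA, salmon testes DNA and 50 µM zinc acetate, and washed. The protein was an N-terminal polyhistidine–DsRed transcription factor fusion from E. coli BL21-CodonPlus, purified on Ni–NTA.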
row,Sequence,binding signal
1,GAAAATAAGGGAGTTTTCTGCAAAATTTGATGAATGGAAGCGGAGTCACCTAGTGCAG,3230 fluorescence intensity (a.u.)
2,CCCTTCCGGCTTCCACGCGTCGGGAACCGAAGTCCAAACCCGGAGTCACCTAGTGCAG,3360 fluorescence intensity (a.u.)
3,AATGCTGCAATTTCTCGTTGACTAGACTTCACATGCAGCTCGGAGTCACCTAGTGCAG,5400 fluorescence intensity (a.u.)
4,TTGATTGAAATTGGAGATGATGTGACTGAAAAGTTGTGTGCGGAGTCACCTAGTGCAG,4220 fluorescence intensity (a.u.)
5,TCGGCGGTCGTGGAGGTGGTGGCAGGCGGTCGTGGCGGAGCGGAGTCACCTAGTGCAG,3990 fluorescence intensity (a.u.)
6,AAAGTAGTTTCTGCACGTAAATCGGACGCTGACGTCAGCGCGGAGTCACCTAGTGCAG,36600 fluorescence intensity (a.u.)
7,CAATTCTACAATATGCCACTGAGTTTACCAAGTTATACAACGGAGTCACCTAGTGCAG,4020 fluorescence intensity (a.u.)
8,TCCAAAATATTAGCATGGCACAGATTGGCACTACCCTTGTCGGAGTCACCTAGTGCAG,3280 fluorescence intensity (a.u.)
9,TTATGATGTAATTAGGCTCAAAAGATTCGTCTCGCAATTTCGGAGTCACCTAGTGCAG,44200 fluorescence intensity (a.u.)
10,TTCAGCCTGTCATCGTCAATTCGTCATCAGTTCATCGCTCCGGAGTCACCTAGTGCAG,5390 fluorescence intensity (a.u.)
11,TGTCAAATCATGACGCAATTAGGCTCAGAAGATTCGTCTCCGGAGTCACCTAGTGCAG,4030 fluorescence intensity (a.u.)
12,GCTAGGTTCAACGTCATGCCTCATGTTGTCTATTGCTGTTCGGAGTCACCTAGTGCAG,4070 fluorescence intensity (a.u.)
13,CAAATACTAAATGATTTCAAATGAAAACGTCATCAACAACCGGAGTCACCTAGTGCAG,3560 fluorescence intensity (a.u.)
14,TGATCAAAGGGTTTTACTAAAGGAGTTATGGTCTAATTTTCGGAGTCACCTAGTGCAG,64900 fluorescence intensity (a.u.)
15,GGTGTGTATTGACGCACCACGTATGTCTATCTTCTTTCGTCGGAGTCACCTAGTGCAG,3820 fluorescence intensity (a.u.)
16,CTAGTTTACATCTGCAATGTCATGATTTATTTATGGAATACGGAGTCACCTAGTGCAG,19500 fluorescence intensity (a.u.)
17,GCATAGGAAGGTGACATGGCATATCCATGTGGCGATTTTGCGGAGTCACCTAGTGCAG,7280 fluorescence intensity (a.u.)
18,AGCTGTGTTGCTAATTGTGGCATTGTGATGTGATGATCCCCGGAGTCACCTAGTGCAG,3160 fluorescence intensity (a.u.)
19,TATGACATGTGGGCCAACTGCCAAGCAGCCTTACTTGACGCGGAGTCACCTAGTGCAG,3360 fluorescence intensity (a.u.)
20,GTCCCTATCACATCGGATGTTTGAACAAAACAGAATATACCGGAGTCACCTAGTGCAG,45600 fluorescence intensity (a.u.)
21,ACGCAGCGGGCCAACTCCAACTCATCCCCAGCCTCCACCACGGAGTCACCTAGTGCAG,4360 fluorescence intensity (a.u.)

row,Sequence,binding signal
1,CGTTGCGCACGTACAGCTCACGCTCAAGTCGTACACATTACGGAGTCACCTAGTGCAG,3840 fluorescence intensity (a.u.)
2,CATTTCATATCAGAAGTGTGATCACTGTAACCCGCGGCGCCGGAGTCACCTAGTGCAG,64500 fluorescence intensity (a.u.)
3,ACCAACGAACGGACGCTGTCATGTCACCTCTCTTAATCTTCGGAGTCACCTAGTGCAG,3740 fluorescence intensity (a.u.)
4,AGGACACGTAGCATTTCCTCCTCAAGCAAGAGGAGCAGTACGGAGTCACCTAGTGCAG,4000 fluorescence intensity (a.u.)
5,ATTAGATTTACCGCAAACAATGACGTCCTCCCTGCCTGGACGGAGTCACCTAGTGCAG,4900 fluorescence intensity (a.u.)
6,ACACTAGTAACAAAACTTGGCAATTTGGCATTTGGCATTTCGGAGTCACCTAGTGCAG,3300 fluorescence intensity (a.u.)
7,ACGAATTTATTAAGCCTAATTAATCCGTTATTAGCAAATGCGGAGTCACCTAGTGCAG,6210 fluorescence intensity (a.u.)
8,GTGGAGTGCGGTGGACGGAGCGGCGGGGCGGGGCGGTCAGCGGAGTCACCTAGTGCAG,6720 fluorescence intensity (a.u.)
9,GAGTTGTGACTGTGAGGCACACCAATGGCGGCCCATGGATCGGAGTCACCTAGTGCAG,3740 fluorescence intensity (a.u.)
10,GAGCGCGGAAGCCGGCGGCGGCCGTACGTGTTCGGCCGGCCGGAGTCACCTAGTGCAG,3410 fluorescence intensity (a.u.)
11,CATCAAACAACCAGTTTCTTAGGATGTCTTTTAACCGTGACGGAGTCACCTAGTGCAG,23200 fluorescence intensity (a.u.)
12,CCCTGCGCTGCCACGCGGCCGGCATCCGCCAAAGCAACAGCGGAGTCACCTAGTGCAG,4880 fluorescence intensity (a.u.)
13,AACCCGGCGTTGGTGAGCTGTTCCATTGTGTCTATAGGCACGGAGTCACCTAGTGCAG,3210 fluorescence intensity (a.u.)
14,ACAAGGCAACTACTCCTAGCTAGTAAGCATCAATGCATGGCGGAGTCACCTAGTGCAG,4520 fluorescence intensity (a.u.)
15,GACACATGAGGGCCCACATGTCATACATTGTGAATGACACCGGAGTCACCTAGTGCAG,3900 fluorescence intensity (a.u.)
16,GTGGAAAAGCCAAAGGCAAAGGCAAACCACGCGTCTCTCTCGGAGTCACCTAGTGCAG,17400 fluorescence intensity (a.u.)
17,GCTCGCCGGCCTCACCCTCAATACATGGTGATTCATCCGGCGGAGTCACCTAGTGCAG,3660 fluorescence intensity (a.u.)
18,CCCAATCCGAACGGGACAGCTGCCCACGTGCGACCCATGTCGGAGTCACCTAGTGCAG,4920 fluorescence intensity (a.u.)
19,CTCTCCCAGCGGTAATGGAGGGCGGTTTTGCTGACGTGGCCGGAGTCACCTAGTGCAG,58300 fluorescence intensity (a.u.)
20,TTTATTACACAACGCAACTGGCCAGACTTTAGCGGGTCATCGGAGTCACCTAGTGCAG,46000 fluorescence intensity (a.u.)
21,ATGCATGGTATGTCACGTTGTGACTTGCCTACACTAAAGCCGGAGTCACCTAGTGCAG,4520 fluorescence intensity (a.u.)
